Records with an inconclusive call do not appear. The source made the active and inactive calls. Calls follow the shape of the dose curve; as a rule, active = well fitted inhibition curve with a large enough effect; inconclusive = small, poorly fitted or top-dose-only effect; inactive = flat fitted curve, though single readings scatter.

Holding throughout (assay): qHTS profiling for inhibitors of Plasmodium falciparum proliferation (AID 504749); also: nearly all actives have a fitted effect of over 60% in size
Common to all, as to conditions: P. falciparum in erythrocytes, SYBR Green DNA, 72 h; series mostly up to 28.7 µM

In one test the test system is P94_40. The method in brief: (§1)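 In a 72 h erythrocytic culture (37 C, humidified, 5% CO2) at 2.5% hematocrit and 0.3% starting parasitemia, compounds were tested; SYBR Green I in detergent lysis buffer stained parasite DNA overnight.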
A further test deals with PAD. The essentials: as §1
In a further test the test system is PC15. The essentials:
as §1

Another test has as its system PC26. The method in brief: as §1
A further test relates to PC49. The essentials: as §1
A further test deals with SC27B. The method in brief:
as §1

A further test concerns TAB109. The essentials:
as §1

For another test, the system named is TAB113. The essentials: as §1
The next test deals with TAB165. The method in brief: as §1
For another test, the system named is W2. The method in brief:
as §1
Potency is read from the fitted curve at half-maximal effect.

As to `CN1CCC(=C2c3ccccc3C=Cc3ccccc32)CC1`, the Potency result in the test on P94_40, in the test on PAD, with PC15, in the test on PC26, in the test with PC49 and in the test with SC27B was “inactive” in each case. The Potency entry in the test with TAB109, in the test with TAB113 and with TAB165 was “inactive” throughout.

In the case of `CC(C)(C)C(=O)Oc1ccc(S(=O)(=O)Nc2ccccc2C(=O)NCC(=O)O)cc1`, the Potency entry with P94_40, in the test with PAD, with PC15, with PC26, in the test on PC49 and in the test with SC27B was “inactive” each time. Further, the Potency entry in the test with TAB109, in the test with TAB113, with TAB165 and with W2 was “inactive” throughout.

On to `CC[N+](CC)(CC)CCOc1cccc(OCC[N+](CC)(CC)CC)c1OCC[N+](CC)(CC)CC`, for which the Potency result with P94_40, in the test on PAD, in the test with PC15, in the test on PC26, in the test with PC49 and with SC27B was “inactive” throughout. In addition, the Potency entry with TAB109, in the test with TAB113, in the test on TAB165 and with W2 was “inactive” throughout.

With `COc1ccccc1OCC(O)CN1CCN(CC(=O)Nc2c(C)cccc2C)CC1` (stereo unspecified), the Potency result in the test with P94_40, in the test on PAD, in the test with PC15, in the test on PC26, in the test with PC49 and with SC27B was “inactive” throughout. For the same compound, the Potency result with TAB109, with TAB113, with TAB165 and in the test on W2 was “inactive” throughout.

Consider `Cc1cc(C(C)(C)C)c(O)c(C)c1CC1=NCCN1`, for which the Potency result in the test on P94_40, in the test with PAD, in the test on PC15, in the test on PC26, with PC49 and in the test on SC27B was “inactive” each time. For the same compound, the Potency entry in the test on TAB109, in the test with TAB113, in the test on TAB165 and in the test on W2 was “inactive” each time.

As to `COC(=O)Nc1nc2ccc(C(=O)c3cccs3)cc2[nH]1`, the Potency result in the test with P94_40, in the test with PAD, in the test on PC15, in the test on PC26, with PC49 and in the test on SC27B was “inactive” throughout. For the same compound, the Potency result in the test on TAB109, in the test on TAB113 and with TAB165 was “inactive” throughout.

On to `CN(CCOc1ccc(NS(C)(=O)=O)cc1)CCc1ccc(NS(C)(=O)=O)cc1`, for which the Potency result with P94_40, in the test on PAD, in the test with PC15, in the test on PC26, in the test on PC49 and in the test with SC27B was “inactive” in each case. Besides, the Potency result in the test with TAB109, with TAB113, with TAB165 and in the test on W2 was “inactive” throughout.

As to `NC(=O)NO`, the Potency entry in the test with P94_40, with PAD, in the test on PC15, with PC26, in the test on PC49 and with SC27B was “inactive” in each case. Also, the Potency entry in the test on TAB109, with TAB113, with TAB165 and in the test on W2 was “inactive” in each case.

Regarding `NC(=O)OCC(COC(N)=O)c1ccccc1`, the Potency entry in the test with P94_40, in the test on PAD, in the test on PC15, in the test with PC26, in the test with PC49 and with SC27B was “inactive” each time. Also, the Potency result in the test with TAB109, with TAB113 and in the test with TAB165 was “inactive” each time.

On to `NCCS(=O)(=O)O`, for which the Potency entry in the test with P94_40, in the test on PAD, in the test with PC15, in the test on PC26, in the test with PC49 and with SC27B was “inactive” each time. The Potency result with TAB109, with TAB113 and in the test with TAB165 was “inactive” in each case.

On to `Nc1nnc(-c2cccc(Cl)c2Cl)c(N)n1`, for which the Potency entry in the test with P94_40, with PAD, with PC15, in the test with PC26, in the test with PC49 and in the test on SC27B was “inactive” throughout. Further, the Potency entry in the test with TAB109, with TAB113, in the test on TAB165 and in the test on W2 was “inactive” in each case.

For `NS(=O)(=O)c1cc2c(cc1Cl)NCNS2(=O)=O`, the Potency entry with P94_40, with PAD, with PC15, in the test on PC26, with PC49 and in the test on SC27B was “inactive” in each case. Besides, the Potency result in the test on TAB109, in the test with TAB113, in the test on TAB165 and in the test on W2 was “inactive” each time.

As for `NCCCCCC(=O)O`, the Potency result in the test with P94_40, in the test with PAD, in the test with PC15, in the test with PC26, in the test on PC49 and in the test on SC27B was “inactive” each time. For the same compound, the Potency result with TAB109, in the test on TAB113, in the test with TAB165 and in the test with W2 was “inactive” each time.

For `CCOC(=O)C(C)(C)Oc1ccc(Cl)cc1`, the Potency result with P94_40, in the test with PAD, in the test with PC15, in the test on PC26, in the test on PC49 and in the test on SC27B was “inactive” throughout. In addition, the Potency entry with TAB109, in the test with TAB113, with TAB165 and with W2 was “inactive” each time.

Take `Cc1cn([C@H]2C[C@H](N=[N+]=[N-])[C@@H](CO)O2)c(=O)[nH]c1=O`: the Potency result with P94_40, in the test with PAD, with PC15, in the test on PC26, in the test with PC49 and in the test on SC27B was “inactive” throughout. Further, the Potency entry in the test on TAB109, in the test with TAB113, with TAB165 and in the test with W2 was “inactive” each time.

As for `CCCNCC(O)COc1ccccc1C(=O)CCc1ccccc1` (stereo unspecified), the Potency in the test with P94_40 is 316 nM (active); with PAD, 398 nM (active); in the test with PC15, 708 nM (active); with PC26, 1690 nM (active); in the test on PC49 it was 316 nM (active); in the test with SC27B, 891 nM (active). The Potency is 794 nM (active) with TAB109, 794 nM (active) with TAB113, 447 nM (active) in the test with TAB165 and 379 nM (active) with W2.

On to `C[C@](N)(Cc1ccc(O)c(O)c1)C(=O)O`, for which the Potency result in the test on P94_40, in the test on PAD, in the test on PC15, with PC26, in the test on PC49 and with SC27B was “inactive” in each case. Moreover, the Potency result with TAB109, in the test on TAB113, in the test with TAB165 and with W2 was “inactive” throughout.

For `COc1cc2c(c(OC)c1OC)-c1ccc(OC)c(=O)cc1[C@@H](NC(C)=O)CC2`, the Potency entry in the test with P94_40, in the test on PAD, in the test with PC15, in the test with PC26, with PC49 and in the test on SC27B was “inactive” each time. The Potency entry in the test on TAB109, in the test on TAB113 and with TAB165 was “inactive” each time.

Take `CN(C)c1nc(N(C)C)nc(N(C)C)n1`: the Potency entry in the test on P94_40, with PAD, with PC15, with PC26, in the test with PC49 and with SC27B was “inactive” in each case. The Potency result with TAB109, in the test on TAB113, in the test on TAB165 and in the test on W2 was “inactive” each time.

Regarding `Cc1cn([C@H]2C=C[C@@H](CO)O2)c(=O)[nH]c1=O`, the Potency result in the test on P94_40, in the test on PAD, in the test with PC15, in the test on PC26, with PC49 and with SC27B was “inactive” throughout. Besides, the Potency entry in the test on TAB109, with TAB113, with TAB165 and with W2 was “inactive” throughout.

In the case of `N[C@@H](Cc1c[nH]c2ccc(O)cc12)C(=O)O`, the Potency result in the test on P94_40, in the test with PAD, in the test on PC15, in the test with PC26, in the test on PC49 and in the test on SC27B was “inactive” in each case. Also, the Potency entry with TAB109, in the test with TAB113, in the test on TAB165 and with W2 was “inactive” each time.

Take `COc1ccccc1N1CCN(CC(O)COc2cccc3ccccc23)CC1` (stereo unspecified): the Potency result with P94_40, with PAD, in the test with PC15, with PC26, with PC49 and in the test on SC27B was “inactive” in each case. In addition, the Potency result in the test on TAB109 is “inactive”.

With `COc1nc(C)nc(Cl)c1NC1=NCCN1`, the Potency result in the test with P94_40, in the test with PAD, in the test on PC15, in the test on PC26, in the test with PC49 and with SC27B was “inactive” throughout. Moreover, the Potency entry in the test on TAB109, in the test with TAB113, in the test on TAB165 and with W2 was “inactive” each time.

With `Cn1cnc2c1c(=O)[nH]c(=O)n2C`, the Potency result in the test with P94_40, in the test on PAD, in the test with PC15, in the test with PC26, in the test on PC49 and in the test with SC27B was “inactive” in each case. The Potency entry in the test with TAB109, with TAB113, in the test on TAB165 and with W2 was “inactive” throughout.

For the compound `CS(=O)(=O)CCNCc1ccc(-c2ccc3ncnc(Nc4ccc(OCc5cccc(F)c5)c(Cl)c4)c3c2)o1`, the Potency entry in the test with P94_40, in the test with PAD, in the test with PC15, in the test on PC26, with PC49 and in the test on SC27B was “inactive” throughout. For the same compound, the Potency entry in the test with TAB109, in the test with TAB113, in the test with TAB165 and in the test with W2 was “inactive” in each case.

For the compound `Cc1cc(C(C)(C)C)cc(C)c1CC1=NCCN1`, the Potency result with P94_40, in the test on PAD, in the test on PC15, in the test on PC26, in the test on PC49 and with SC27B was “inactive” throughout. Besides, the Potency result in the test on TAB109, with TAB113 and in the test on TAB165 was “inactive” in each case. The Potency in the test with W2 is 4050 nM (active).

For `CN1CCN2c3ccccc3Cc3ccccc3C2C1` (stereo unspecified), the Potency result in the test on P94_40, in the test on PAD, with PC15, in the test on PC26, in the test on PC49 and in the test with SC27B was “inactive” throughout. In addition, the Potency result in the test on TAB109, in the test on TAB113 and in the test with TAB165 was “inactive” each time.

Consider `COc1ccc2[nH]cc(CCNC(C)=O)c2c1`, for which the Potency result in the test with P94_40, in the test with PAD, with PC15, with PC26, in the test on PC49 and in the test on SC27B was “inactive” throughout. The Potency result in the test on TAB109, in the test on TAB113, in the test with TAB165 and in the test on W2 was “inactive” in each case.

Regarding `Cn1c(=O)c2c(ncn2C)n(C)c1=O`, the Potency entry with P94_40, in the test with PAD, in the test on PC15, in the test on PC26, in the test with PC49 and in the test with SC27B was “inactive” in each case. The Potency result in the test on TAB109, in the test with TAB113, with TAB165 and in the test on W2 was “inactive” each time.

Regarding `O=C1N(c2ccccc2)c2ccccc2C1(Cc1ccncc1)Cc1ccncc1`, the Potency result with P94_40, in the test with PAD, in the test with PC15, in the test on PC26, in the test with PC49 and with SC27B was “inactive” in each case. For the same compound, the Potency result in the test on TAB109, with TAB113, in the test on TAB165 and in the test with W2 was “inactive” each time.

With `Cc1cnc(C(=O)NCCc2ccc(S(=O)(=O)NC(=O)NC3CCCCC3)cc2)cn1`, the Potency result in the test on P94_40, in the test on PAD, in the test on PC15, in the test on PC26, in the test with PC49 and in the test with SC27B was “inactive” each time. The Potency entry in the test with TAB109, with TAB113, in the test on TAB165 and in the test with W2 was “inactive” each time.

Consider `CC(C)Cc1ccc(C(C)C(=O)O)cc1` (stereo unspecified), for which the Potency entry in the test with P94_40, in the test on PAD, in the test on PC15, with PC26, in the test on PC49 and in the test on SC27B was “inactive” each time. Moreover, the Potency entry with TAB109, in the test with TAB113, in the test with TAB165 and in the test with W2 was “inactive” throughout.

The values are drawn from PubChem BioAssay (NCATS).
